In ChEMBL document CHEMBL3988442, “University of Dundee, Small-Polar-MMV Screening Library” (2021):

Species on record: Homo sapiens
Experiment: To identify inhibition of the IFN signalling (Jak-Stat) pathway via expression of an eGFP reporter gene under the control of an IFN-stimulated response element (ISRE) containing MxA promoter.
Type: functional
Design: scale not given: direction of the effect not stated beside the values
Settings: 30 µM

Compound | Percent Effect [%]
CCc1noc(C(C)N2CCN(Cc3nnc(C4CC4)o3)CC2)n1 (stereo not given) | -5.04
CN(C)CCN1CCCC12CCN(C(=O)c1cnccn1)CC2 | 0.368
CC(C)(C)c1n[nH]c(C2CN(C(=O)CCc3cscn3)CCO2)n1 (stereo not given) | 6.37
Cc1nn2cccnc2c1C(=O)N1CCCC(n2ccnc2)C1 (stereo not given) | 2.09
Cc1ccc2oc(C(=O)N3CCCC(c4noc(C)n4)C3)cc2n1 (stereo not given) | 11
CN1CC(c2ccccc2)CC12CCN(C(=O)c1c(Cl)cnn1C)CC2 (stereo not given) | -5.06
O=C(NCC1CC1)C1CCC2(CCN(C(=O)c3ccccn3)CC2)O1 (stereo not given) | 9.93
CC(C)CN1CCN(C(=O)NCc2cccnc2-n2cccn2)CC1 | 2.63
Fc1ccc(-c2n[nH]cc2-c2ccnc(NCCN3CCCC3)n2)cc1 | 5.44
NCc1cn(-c2ccccc2C(=O)NCc2ccccc2)cn1 | 26.2
CC(C)CCC(=O)NC(C)c1nnc2n1CCCCC2 (stereo not given) | -5.87
CC(=O)N1CCCC1c1cc(N2CCN(C3CCCC3)CC2)cc(C)n1 (stereo not given) | 6.74
O=C1CCC(C(=O)NCc2nn(-c3ccccc3)c3c2CCC3)CN1 (stereo not given) | 22
COc1ccc(CNCc2ccc(N3CCCCC3)nc2)cc1OC | 2.97
CN1CC(=O)N(c2cnn(C)c2)CC12CCN(C(=O)c1ccsc1)C2 (stereo not given) | -0.162
CCN(C)c1ncnc2c1CCN(Cc1ccc(OC)cc1)CC2 | 25.4
CCOc1ncccc1CNC(=O)Nc1ccc(N(C)C)nc1 | 13.9
Cc1nc(C)n(CC2CN(CCOCC(F)(F)F)CCO2)n1 (stereo not given) | 6.11
CN(CCNC(=O)c1scnc1Cl)c1ccccc1 | 20
Cc1[nH]ncc1C(=O)N1CCN(CC(O)C(C)(C)C)CC1 (stereo not given) | -1.39
